An excerpt weighted towards active compounds, which were near 2.2% of everything screened.
Granule exo inh: blocks lytic granule exocytosis | TALL-104 LAMP-1 surface exposure, flow cytometry; cells stimulated with thapsigargin and PMA | inhibition, % at 10 µM | 360,000 tested, 0.66% active;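 active = inhibition above about 55%, limit read from the data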
V-ATPase pHluor: alters yeast V-ATPase proton transport | response, % at 10 µM | AID 504577 | 350,000 tested, 0.37% active | S. cerevisiae, pHLuorin cytosolic pH fluorescence; in the data active = response mostly above about 7.3%, no sharp cut-off; inactive = mostly below about 5.4%; note: actives read high
MEX-5 binding: C. elegans MEX-5 TCR-2 RNA binding activity; Q9XUB2; 300,000 tested, 0.38% active; MEX-5/FITC-TCR2 RNA binding, fluorescence polarization; hits give low values; activity score (negative = inhibition of binding), % at 10 µM;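 active = inhibition past about -25% in most replicates, and total fluorescence under double the plate's negative control median, limit read from the data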;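 note: 0% = DMSO and -100% = 5 µM competing unlabeled TCR2 RNA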
JMJD2C inh: human JMJD2C demethylase inhibition | Q9H3R0 | GST-JMJD2C(1-420) H3K9me3 demethylation, DELFIA europium | inhibition, % at 2.35 µM | 330,000 tested, 0.069% active;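 active = more than half of a compound's replicate wells show inhibition beyond 50%, single wells judged on their own value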;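 note: signal counts dimethyl H3K9 product captured on neutravidin plate; 0% = median of DMSO wells and 100% = 0.3 times that DMSO median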
Target sequence (Q9H3R0 1-420 limits assumed): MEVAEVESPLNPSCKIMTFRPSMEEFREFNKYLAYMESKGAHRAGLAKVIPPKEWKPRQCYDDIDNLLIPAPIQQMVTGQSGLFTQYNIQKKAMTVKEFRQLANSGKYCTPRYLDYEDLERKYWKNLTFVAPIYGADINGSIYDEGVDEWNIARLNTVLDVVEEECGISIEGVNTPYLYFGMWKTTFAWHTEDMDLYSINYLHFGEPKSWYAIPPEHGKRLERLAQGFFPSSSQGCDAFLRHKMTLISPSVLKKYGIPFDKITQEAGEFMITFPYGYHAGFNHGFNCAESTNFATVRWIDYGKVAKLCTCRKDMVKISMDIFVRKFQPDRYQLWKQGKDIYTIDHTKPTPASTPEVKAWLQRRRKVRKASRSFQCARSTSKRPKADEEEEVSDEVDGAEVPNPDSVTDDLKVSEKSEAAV
VLA-4 inh: inhibition in a human VLA-4 binding assay; inhibition, % (about 7 µM as worked out from the volumes in the protocol); 330,000 tested, 0.2% active; AID 2557; P13612; VLA-4 expressing cells, ligand binding flow cytometry; in the data active = inhibition above about 50%
m5-HT2A agonist: activates the mouse 5-HT2A serotonin receptor; P35363; CHO-K1 mHTR2A beta-arrestin complementation, luminescence; percent of 30 µM serotonin response; activation, % at 7.6 µM; 360,000 tested, 0.66% active; AID 624169;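 active = activation above a run cutoff, the mean activation of all tested compounds plus 3 SD, cut at about 14% in these data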;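 note: 0% = plate median of compound wells and 100% = 30 µM serotonin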
VLA-4 mod pick: confirmation of allosteric modulators of human VLA-4 integrin | shares compounds with VLA-4 inh | U937 cells, HUTS-21 LIBS mAb binding, flow cytometry; LDV ligand present at threefold Kd | inhibition, % at 6.7 µM | 1,300 tested, 2% active; in the data active = inhibition above about 40%;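 note: 0% = ligand without compound and 100% = no ligand background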
Starred values were filed as active, the others as inactive; i = inactive; x = no result shown.

SMILES	Granule exo inh	V-ATPase pHluor	MEX-5 binding	JMJD2C inh	VLA-4 inh	m5-HT2A agonist	VLA-4 mod pick
C=CCC[C@H](Cc1ccc(F)cc1)C(=O)OC[C@@H](C)NC(=O)[C@@H](CC=C)CC(=O)N[C@@H](CO)Cc1ccccc1	11.9	-1.1	x	3.0	63.1*	0.6	-0.8
Clc1ccc2c(N/N=C/c3cccnc3)ccnc2c1	47.6	-2.3	-1.4	7.3	-10.5	-1.9	x
N#C/C(=C/c1ccc(N2CCCCC2)o1)C(=O)Nc1ccc(Cl)cc1	9.3	-1.0	4.4	-0.8	8.0	2.7	x
Cc1cc(C)cc(N(CC(=O)Nc2cc(C)ccc2C)S(=O)(=O)c2c(C)[nH]c(=O)[nH]c2=O)c1	-2.5	3.5	1.4	-6.8	5.5	3.2	1.8
COc1ccccc1-c1sc2ccccc2c1-c1ccc(OCCN2CCCCC2)cc1	29.6	0.7	x	x	x	-2.7	0.0
CCC1(c2ccc(F)cc2)NC(=O)N(CC(=O)N2CCc3ccccc32)C1=O (centres undefined)	-10.5	-0.9	x	7.9	-1.3	3.4	x
CC(C)(C)c1ccc(C(=O)NCCCN2CCN(CCCNC(=O)c3ccc(C(C)(C)C)cc3)CC2)cc1	41.8	4.8	2.6	-4.4	40.1	-4.1	8.6
CCNC(=O)C1CCCN(C(=O)c2ccc(N(C)C)cc2)CC1 (centres undefined)	-1.8	x	x	x	x	-1.9	x
O=C1NCC(=O)N2CCC[C@@H]12	0.0	-0.9	0.4	-2.8	53.5*	-4.6	9.0
Cc1ccc(C(=O)/C=C\C(=O)c2ccc(C)cc2)cc1	55.3	-4.6	-0.3	-0.5	68.5*	2.8	30.2
COc1ccc(N(C(=O)c2cnsn2)C(C(=O)NC2CCCCC2)c2ccncc2)cc1 (centres undefined)	-1.4	-1.6	2.2	-21.1	41.4	0.2	-11.0
CC(=O)[C@@]1(O)CC[C@H]2[C@@H]3CCC4=CC(=O)CC[C@]4(C)[C@H]3[C@@H](O)C[C@@]21C	-2.4	10.6	0.3	-25.1	53.0*	6.4	2.7
CCOC(=O)N1CCN(C(=O)c2cccc(NC3=NC4CS(=O)(=O)CC4S3)c2)CC1 (centres undefined)	1.1	2.2	0.2	-1.2	10.3	1.8	7.4
COc1cccc(OC)c1C(=O)Nc1c(C)n(C)n(-c2ccccc2)c1=O	-1.7	2.0	-1.5	5.5	0.0	3.8	6.5
CCN(CC)CCOC(=O)c1ccc(NC(=S)NC(=O)/C=C/c2ccco2)cc1	x	x	0.9	19.6	4.5	x	x
Cc1ccc(S(=O)(=O)N2[C@@H](c3ccc(Br)cc3)C(C(=O)O)=C[C@H]2C(C)(C)C)cc1	-4.8	-0.7	x	4.5	51.5*	0.3	-1.4
Cc1c(NC(=O)CSc2nc(-c3ccco3)cc(C(F)(F)F)n2)c(=O)n(-c2ccccc2)n1C	4.0	0.9	-0.3	16.3	93.4*	1.0	i
CCCS(=O)(=O)N1CCC(C(=O)NC2CCC(C)CC2)CC1 (centres undefined)	-0.1	1.4	-1.3	0.8	92.5*	-2.8	-0.8
Cc1c(NC(=O)C2CC=CCC2C(=O)O)c(=O)n(-c2ccccc2)n1C (centres undefined)	5.2	0.8	1.2	-0.9	3.8	2.1	-11.4
O=C(Nc1ccc2c(c1)OCO2)c1cc(C2CCCCN2C(=O)CCc2ccccc2)on1 (centres undefined)	-5.0	x	x	x	x	2.9	x
C[C@H](CO)N1C[C@H](C)[C@@H](CN(C)Cc2ccc(C(=O)O)cc2)Oc2ccc(NS(=O)(=O)c3cn(C)cn3)cc2C1=O	-4.1	-1.9	x	0.7	8.0	4.2	x
O=C(CCN1C(=O)/C(=C/c2ccccc2)SC1=S)NCCCN1CCOCC1	-3.4	-0.1	2.2	5.7	-3.2	-3.0	x
Cc1noc(C)c1S(=O)(=O)N(C)C[C@H]1Oc2c(NC(=O)NC(C)C)cccc2C(=O)N([C@H](C)CO)C[C@@H]1C	-5.9	2.6	x	x	1.7	-3.8	x
CC1=CC(=O)C(C(C)=Nc2ccccc2[N+](=O)[O-])C(=O)O1 (centres undefined)	8.5	-1.1	x	x	x	3.8	x
CS(=O)(=O)N1CCN(c2ccc(NC(=O)c3ccc(-c4ccc(Cl)cc4)o3)cc2)CC1	-4.6	-1.0	3.3	-10.6	-4.4	1.3	x
COc1cccc(CNC(=O)COC(=O)/C=C/c2ccc(SC)cc2)c1	-2.9	-1.2	x	-0.8	-7.1	2.4	x
COc1ccc(NC(=O)Nc2ccc(F)cc2)cn1	-11.4	-1.4	-1.7	-15.0	3.8	-7.2	6.1
COc1cc(NC(=S)NC(=O)c2ccco2)ccc1NC(=O)C(C)C	0.1	7.0	-4.1	15.6	-7.5	5.4	x
COc1ccc(/C=N/NC2=NS(=O)(=O)c3ccccc32)cc1	-10.1	2.7	2.3	7.6	3.6	-2.4	x
